Assay outcomes as filed in PubChem.
An excerpt weighted towards active compounds, which were near 7.4% of everything screened.
HEK293 viab = counter-screen for SNCA expression inhibitors: cell viability. HEK-293-SNCA-luc viability, GF-AFC fluorescence, 24 h. Potency, µM (top dose mostly 57.1 µM), without a hit: top-dose activity change, negative = cytotoxicity, hits mostly cytotoxic. actives 0.12% (n = 150,000);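 note: 0% = DMSO-treated cells and -100% = medium-only wells without cells; nearly all actives have a fitted effect of over 30% in size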
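HEK-293-SNCA-luc cells (1500/well) plated 24 h, then exposed 24 h to a dilution series; GF-AFC added 30 min at 37C, fluorescence 405/540 nm; normalised to medium-only and DMSO wells, Hill fit.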
SNCA expr inh = inhibitors of alpha-synuclein (SNCA) gene expression; actives 0.17% (n = 140,000); Potency, µM (highest dose often 57.2 µM), for inactives: top-dose activity change, negative = inhibition, usual class: inhibitors; HEK-293 SNCA-luciferase knock-in, luminescence, 24 h; AID 1671194;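 note: plate controls were DMSO cells for no effect and cell-free wells for full effect; nearly all actives have a fitted effect of over 45% in size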
NPR1 antag = human Npr1 receptor antagonism; P16066; HEK293 hNpr1 GloSensor cGMP, ANP-stimulated luminescence; Potency, µM (top dose mostly 46.3 µM), for inactives: top-dose activity change, negative = inhibition, hits mostly inhibitors; actives 1.6% (n = 76,000); calls by dose curve; note: % is set by controls: 0 for no effect and ±100 for the full control effect; nearly all actives have a fitted effect of over 60% in size
Target sequence (P16066 whole entry, looked up): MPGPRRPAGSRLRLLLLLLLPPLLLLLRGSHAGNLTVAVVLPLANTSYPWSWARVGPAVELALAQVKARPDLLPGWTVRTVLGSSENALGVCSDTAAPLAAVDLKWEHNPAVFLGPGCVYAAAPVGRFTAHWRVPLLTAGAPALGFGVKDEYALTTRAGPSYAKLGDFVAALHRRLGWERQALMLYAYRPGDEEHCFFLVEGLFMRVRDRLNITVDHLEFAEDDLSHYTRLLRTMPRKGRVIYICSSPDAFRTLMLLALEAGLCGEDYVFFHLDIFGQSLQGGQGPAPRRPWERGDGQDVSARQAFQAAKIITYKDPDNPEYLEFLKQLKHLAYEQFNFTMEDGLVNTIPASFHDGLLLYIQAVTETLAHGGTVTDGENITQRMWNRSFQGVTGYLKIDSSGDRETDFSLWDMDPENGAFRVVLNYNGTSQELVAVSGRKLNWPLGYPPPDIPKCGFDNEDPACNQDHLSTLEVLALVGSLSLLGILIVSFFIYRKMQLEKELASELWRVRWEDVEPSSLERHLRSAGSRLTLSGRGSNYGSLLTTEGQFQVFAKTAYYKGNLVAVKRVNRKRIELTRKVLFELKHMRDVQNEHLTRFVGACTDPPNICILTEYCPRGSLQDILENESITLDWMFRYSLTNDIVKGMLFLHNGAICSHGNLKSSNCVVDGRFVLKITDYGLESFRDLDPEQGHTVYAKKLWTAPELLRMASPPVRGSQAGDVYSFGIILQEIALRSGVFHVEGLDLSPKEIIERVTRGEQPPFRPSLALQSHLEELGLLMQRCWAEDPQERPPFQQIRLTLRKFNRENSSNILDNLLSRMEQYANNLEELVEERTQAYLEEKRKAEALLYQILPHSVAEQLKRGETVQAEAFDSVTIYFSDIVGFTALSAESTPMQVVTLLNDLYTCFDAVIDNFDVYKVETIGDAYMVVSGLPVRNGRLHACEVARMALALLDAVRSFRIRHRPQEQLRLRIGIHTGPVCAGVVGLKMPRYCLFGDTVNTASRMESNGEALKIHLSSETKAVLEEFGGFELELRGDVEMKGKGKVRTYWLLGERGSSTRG
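Compound pre-incubated 30 min at room temperature on GloSensor-loaded HEK293 cells stably carrying hNpr1 and the pGS-40F cGMP biosensor. Stimulation uses hNppA at 0.1 nM final; luminescence is taken at baseline and 20 min post-agonist.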
HEK cytotox = kills HEK 293 cells | HEK 293 viability, ATP luminescence (CellTiter-Glo), 48-72 h | actives 6.6% (n = 94,000) | Potency, µM (doses to about 115 µM), for the others: top-dose activity change, negative = cytotoxicity, usual class: inhibitors; note: % is set by controls: 0 for no effect and ±100 for the full control effect; nearly all actives have a fitted effect of over 60% in size
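HEK 293 cells seeded at 250 cells/well were exposed to compound for 48 or 72 hr at 37 degree Celsius. Viability taken as ATP content by CellTiter-Glo luminescence.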
NIH3T3 tox = cytotoxic compounds in NIH 3T3 cells. actives 4.3% (n = 94,000). Potency, µM (titrated, usually from 96.7 µM), inactives show top-dose activity change, negative = cytotoxicity, usual class: inhibitors. NIH 3T3 viability, CellTiter-Glo ATP luminescence, 48-72 h; note: % is set by controls: 0 for no effect and ±100 for the full control effect; nearly all actives have a fitted effect of over 55% in size
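Cytotoxicity is measured as loss of cellular ATP: NIH 3T3 cells (400/well) are exposed to compound for 48 or 72 hr at 37 °C, then CellTiter-Glo luminescence is imaged after 10 min at room temperature.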
FLuc inh-1 = inhibitors of firefly (Photinus pyralis) luciferase; P08659; purified P. pyralis luciferase, luminescence, biochemical; Potency, µM (titrated, usually from 115 µM), actives largely listed as inhibitors; actives 2.5% (n = 76,000); AID 1347043; note: % is set by controls: 0 for no effect and ±100 for the full control effect; nearly all actives have a fitted effect of over 65% in size
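Cell-free enzyme assay, 10nM P. pyralis luciferase, luciferin and ATP each at 10uM. Inhibition profiled over a 6-point titration, read as luminescence.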
FLuc SDR no ATP = binders stabilizing firefly luciferase, without ATP | Potency, µM (series often up to 32.7 µM), inactives show at the highest dose activation (signal gain), actives largely listed as activators | shares compounds with FLuc inh-1 | AID 1963318 | Purified FLuc-C-HiBiT, Nano-Glo HiBiT luminescence, no ATP | actives 7.8% (n = 1,300); note: nearly all actives have a fitted effect of over 55% in size
FLuc SDR ATP = firefly luciferase binding stabilization, ATP added; shares compounds with FLuc inh-1; purified FLuc-C-HiBiT + ATP, HiBiT complementation luminescence; Potency, µM (titrated, usually from 32.7 µM), for inactives: at the highest dose activation (gain of signal), most hits filed as activators; actives 8.7% (n = 1,300); AID 1963319;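 note: signal reports ligand binding via conformational change of the enzyme rather than luciferase catalysis; % of control where 0% means no effect; nearly all actives have a fitted effect of over 55% in size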
FLuc inh-2 = blocks firefly luciferase enzymatic activity. shares compounds with FLuc inh-1. purified FLuc-C-HiBiT enzyme, luciferin luminescence. Potency, µM (titrated, usually from 32.7 µM), inactives show at the top dose activity change, negative = inhibition, usual class: inhibitors. actives 42% (n = 1,300). AID 1963320; note: % is set by controls: 0 for no effect and ±100 for the full control effect; nearly all actives have a fitted effect of over 70% in size
Active calls of the source: *; i = inactive; ? = inconclusive; . = no result given; [ ] = remark or other dose. Unless noted, calls come from the whole dose curve; as a rule, active = well fitted curve in the direction sought with a large enough effect; inconclusive = small, poorly fitted or top-dose-only effect, or another doubt; inactive = no such curve, though single readings can be large; an effect the other way counts as inactive or inconclusive. Potency is the fitted concentration of half-maximal effect.

SMILES	HEK293 viab	SNCA expr inh	NPR1 antag	HEK cytotox	NIH3T3 tox	FLuc inh-1	FLuc SDR no ATP	FLuc SDR ATP	FLuc inh-2
Cc1ccc(-c2nc(-c3ccccn3)no2)cc1Cl	.	.	.	.	.	.	4.42µM*	?	0.624µM*
COc1cccc(Nc2ncc(-c3cccnc3)c3c2OCC3)c1	-3.9%[87.6 µM]	171.9%[87.6 µM]	-29.5%[70.6 µM]	100µM*	?	14.1µM*	21.4%[49.3 µM]	13.8%[49.3 µM]	?
COc1ccc(C(=O)N[C@@H]2CN(C(=O)Nc3ccc(OC(F)(F)F)cc3)CCC[C@H]2O)cc1	-13.6%	-5.3%	?	39.8µM*	44.7µM*	8.91µM*	16.3%	12.3%	?
O=C(NCC(F)(F)F)C1CCCN1c1nc2ncccc2o1 (stereo not given)	2.0%[87.6 µM]	11.3%[87.6 µM]	-0.8%[70.6 µM]	i	i	i	11.2%[49.3 µM]	7.1%[49.3 µM]	5.9%[49.3 µM]
O=C(c1nc2cccnc2n(Cc2ccccc2)c1=O)N1CCC(c2ccccc2)CC1	9.7%	-15.4%	.	?	?	.	.	.	.
CCOC(=O)c1ccc(NC2SC(=O)N(Cc3cccc(C(=O)O)c3)C2=O)cc1 (stereo not given)	-15.0%	111.1%	.	.	.	.	14.3%	?	?
Cn1c([C@H]2CCN(C3CCCCC3)C2)nc2ccccc21	?	-51.6%[87.6 µM]	-26.3%[70.6 µM]	?	?	7.08µM*	17.6%[65.7 µM]	12.2%[65.7 µM]	?
COc1ccc(CC(=O)N2CCCC(c3nn(-c4ccccn4)c(=O)[nH]3)C2)cc1 (stereo not given)	1.6%	-0.8%	.	-2.7%	-8.1%	.	.	.	.
O=C1c2cnc(-c3cc4ccccc4o3)nc2OCCN1Cc1ccccc1	-7.8%[87.6 µM]	-39.4%[87.6 µM]	8.91µM*	?	?	0.1µM*	?	?	1.61µM*
CCOc1ccc(S(=O)(=O)N2CCN(Cc3nc4ccc(C)cc4o3)CC2)cc1	-9.9%	-4.9%	.	.	.	.	.	.	.
O=C(c1cc2cc(F)ccc2[nH]1)N1CCC(CO)(CCCc2ccccc2)CC1	-0.3%	0.8%	-14.9%	?	?	i	.	.	.
CC(C)c1cnc(N2CCC(COc3ccc4c(cnn4CCC(=O)O)c3)CC2)nc1	-2.5%[87.6 µM]	13.4%[87.6 µM]	1.4%[70.6 µM]	?	?	14.1µM*	15.3%[49.3 µM]	9.0%[49.3 µM]	?
c1ccc2[nH]c([C@H]3CCN(CC4CCCCC4)C3)nc2c1	-5.5%[87.6 µM]	12.5%[87.6 µM]	-8.1%[70.6 µM]	?	?	?	.	.	.
c1ccc2cc(-c3nc(C4CCOC4)no3)ncc2c1 (stereo not given)	3.2%	-24.5%	?	1.0%	-29.2%	2.51µM*	14.7%	?	?
COCCN1CCOc2nc(-c3cccc(N(C)C)c3)ncc2C1=O	.	.	.	.	.	.	28.1%[49.3 µM]	?	?
CCOc1ccc(CC(=O)N2CCC(Cc3nc(C(C)C)no3)CC2)cc1OCC	9.5%	-9.5%	0.4%	?	?	i	.	.	.
N#Cc1ccc(S(=O)(=O)N2CC(n3cc(C(=O)N4CCOCC4)nn3)C2)cc1	18.2%	-7.1%	.	1.9%	-14.6%	.	.	.	.
O=C(Nc1cc(-c2ccccn2)nn1-c1ccccc1)c1cccc(Cl)c1	-12.0%	0.0%	.	?	?	.	.	.	.
Clc1cccc(-c2nc(-c3ccccn3)no2)c1	.	.	.	.	.	.	3.94µM*	?	0.989µM*
CSc1ccc(-c2cccc(C(=O)NCC(=O)N3CCC(c4ccccc4)CC3)c2)cc1	4.0%	-12.8%	.	?	-46.3%	.	.	.	.
COc1ccc(-c2cc(N3CCCN(C(=O)c4cccc(F)c4)CC3)n[nH]2)cc1	-11.2%	8.2%	-0.7%	?	-8.4%	i	.	.	.
c1ccc(Nc2cc3c(cn2)CN(Cc2ccsc2)CCN3)cc1	?	26.9%[87.6 µM]	-24.7%[70.6 µM]	?	56.2µM*	10µM*	19.2%[49.3 µM]	15.4%[49.3 µM]	14.3µM*
O=C(NCc1ccncc1)[C@@H]1C[C@@H](c2ccc(F)cc2)N(CCOc2ccccc2)C1	-5.1%[87.6 µM]	5.9%[87.6 µM]	-15.1%[70.6 µM]	?	?	i	.	.	.
Cc1cccc(-c2ccccc2CN)c1	-1.9%[87.6 µM]	18.2%[87.6 µM]	.	-26.6%[172 µM]	-12.9%[138 µM]	.	.	.	.
O=C(c1ccccc1)N1CCC2(CC1)CCN(Cc1cccs1)c1ccccc1O2	-6.2%	-10.2%	3.6%	?	?	i	.	.	.
SMILES	HEK293 viab	SNCA expr inh	NPR1 antag	HEK cytotox	NIH3T3 tox	FLuc inh-1	FLuc SDR no ATP	FLuc SDR ATP	FLuc inh-2
COc1ccc(C(=O)Nc2ccc3c(c2)CN(Cc2cccc(OC)c2OC)C(=O)CO3)cc1	-25.1%	21.0%	-0.8%	?	?	i	.	.	.
O=C(Cc1cccnc1)N1CC(Oc2ccccc2-c2nc(-c3cnccn3)no2)C1	-4.5%	21.7%	.	-7.9%	-24.4%	.	.	.	.
CCOC(=O)c1ccc(NC(=O)c2ccc3c(c2)N(CC)C2CCCN2C3=O)cc1 (stereo not given)	-11.3%[12.5 µM]	0.2%	-4.5%	?	-40.1%	i	.	.	.
CN(C)c1ccc(-c2nc(C3CCOC3)no2)cc1 (stereo not given)	-4.3%	-13.9%	?	?	-32.8%	3.98µM*	24.5%	?	?
COc1ccc(CN2C[C@H]3CN(Cc4ccc(C(F)(F)F)cc4)CCN3C2=O)cc1	-1.8%[87.6 µM]	-19.7%[87.6 µM]	?	?	?	i	.	.	.
COc1cccc(C(=O)NCCn2ccn3nc(-c4ccc(C)cc4C)cc3c2=O)c1OC	5.0%	72.6%	-5.4%	?	?	5.62µM*	31.0%	18.5%	9.89µM*
CSCC(=O)N[C@H]1CCN2C(=O)c3cc(-c4ccc(SC)cc4)ccc3NC(=O)[C@H]12	-7.4%	71.9%	5.4%	-7.6%	-16.6%	12.6µM*	23.5%	15.5%	?
CN(Cc1ccccc1)C(=O)c1cn2ccnc(-c3ccccc3)c2n1	-0.8%	-0.2%	-5.0%	?	-26.3%	i	.	.	.
COc1ccc(-c2nc3ccccc3s2)cc1NC(=O)c1ccc(F)cc1	-3.0%	28.1%	.	.	.	.	14.4%	8.8%	-5.3%
Cc1ccc(OCc2nc(C3CN(C(=O)c4n[nH]c5ccccc45)C3)no2)cc1	-29.3%	8.8%	?	?	20µM*	8.91µM*	?	?	8.81µM*
c1ccc(-c2nc(-c3ccncc3)no2)c(OC2CCN(C3CCCC3)C2)c1 (stereo not given)	-8.7%	9.9%	4.4%	?	?	i	.	.	.
